Data reported in the supplement of paper PMC13380429.
Structures can show the parent of a compound that is named as a salt.

Experiments:
[1] = system: Vero E6 infected with SARS-CoV-2; assay: morphology score (similarity to uninfected cells); higher = more like uninfected cells; settings: 24 h
[2] = system: Vero E6 infected with SARS-CoV-2; assay: SARS-CoV-2 infection rate relative to infected DMSO; higher = more infection, active = 60 or less; settings: 24 h

Compound	morphology score [1]	SARS-CoV-2 infection rate [2]
CC(=O)N1CC[N+](C)(C)CC1 [4-acetyl-1,1-dimethylpiperazinium] (10 µM)	0.103	88.5% (inactive)
CCN(CC)C(=O)N1CCN(C)CC1 [diethylcarbamazine] (10 µM)	0.035	104% (inactive)
Cc1ncc(OC[C@@]2(c3cccc(F)c3)C[C@H]2C(=O)Nc2ccc(F)cn2)c(C)n1 [lemborexant] (10 µM)	0.0108	112% (inactive)
COc1ccc2ccc(=O)oc2c1CC=C(C)C [osthol] (10 µM)	0.243	107% (inactive)
O[C@@H]1[C@H](O)[C@@H](CCl)O[C@H]1n1cnc2c(NC3CC4CCC3C4)ncnc21 (mixture of isomers) [5'-chloro-5'-deoxy-ENBA-(+/-)] (10 µM)	0.0934	104% (inactive)
C#C[C@]1(OC(C)=O)CC[C@H]2[C@@H]3CCC4=CC(=NO)CC[C@@H]4[C@H]3CC[C@@]21CC (mixture of isomers) [norgestimate] (10 µM)	0.111	108% (inactive)
Oc1noc2c1CCNC2 [gaboxadol] (10 µM)	0.0535	106% (inactive)
CN(C)CCCN1c2ccccc2Sc2ccc(C(F)(F)F)cc21 [triflupromazine] (10 µM)	0.465	56% (active)
CC1(C)CCC(C)(C)c2c1cc(C(=O)Nc1cc(F)c(C(=O)O)c(F)c1)c(O)c2Cl (10 µM)	-0.137	110% (inactive)
CCn1c(-c2nonc2N)nc2cncc(C(=O)N3CC[C@H](N)C3)c21 (0.833333 µM)	0.488	87% (inactive)
O=C(O)[C@H]1O[C@@H](Oc2cc3oc(-c4ccccc4)cc(=O)c3c(O)c2O)[C@H](O)[C@@H](O)[C@@H]1O [baicalin] (10 µM)	0.165	100% (inactive)
COC(=O)C1=C(C)NC(C)=C(C(=O)OCCN(C)Cc2ccccc2)C1c1cccc([N+](=O)[O-])c1 (configuration not stated) [nicardipine] (10 µM)	0.0181	103% (inactive)
N=C(C[C@@H](O)COc1ccccc1-c1ccccc1)N1CCCCC1 (10 µM)	0.0845	104% (inactive)
CN(C)CCCSc1ccccc1NC(=O)/C=C/c1ccccc1 [cinanserin] (10 µM)	0.164	92% (inactive)
Clc1ccc(CCCOCCCN2CCCCC2)cc1 [pitolisant] (10 µM)	0.243	81% (inactive)
Cc1nnc(C(=O)NC(C)(C)c2nc(C(=O)NCc3ccc(F)cc3)c(O)c(=O)n2C)o1 [raltegravir] (10 µM)	0.324	110% (inactive)
COc1ccc2cc([C@H](C)C(=O)O)ccc2c1 [naproxen] (10 µM)	-0.0223	106% (inactive)
O=C(O)[C@@H]1C[C@@H](C2CCCCC2)CN1C(=O)CP(=O)(O)CCCCc1ccccc1 [fosinoprilat] (10 µM)	0.0775	100% (inactive)
CC(C)[C@@H](C(=O)Nc1nccs1)c1ccc(Cl)cc1 (10 µM)	0.0344	98.5% (inactive)
CCS(=O)(=O)N(Cc1cccnc1)c1cccc(-c2ccc(C#N)cc2)c1 (10 µM)	0.372	87% (inactive)
CC[C@@H](c1cccc(O)c1)[C@@H](C)CN(C)C [Tapentadol (hydrochloride)] (10 µM)	0.0731	108% (inactive)

Compound	morphology score [1]	SARS-CoV-2 infection rate [2]
CC(C)(C)Nc1nc(Nc2ccc(C(N)=O)cc2)cc(N)c1C#N (0.833333 µM)	0.029	106% (inactive)
Cn1cnc([N+](=O)[O-])c1Sc1ncnc2[nH]cnc12 [azathioprine] (10 µM)	0.172	95.5% (inactive)
CC(=O)NCCc1c[nH]c2ccccc12 [N-acetyltryptamine] (10 µM)	0.0383	94.5% (inactive)
c1ccc2nc(C3=NCCN3)ccc2c1 (10 µM)	0.125	93% (inactive)
CC(C)(C)OC(=O)c1ncn2c1[C@@H]1CCCN1C(=O)c1c(Br)cccc1-2 [bretazenil] (10 µM)	0.108	101% (inactive)
CCC(C)SSc1ncc[nH]1 (configuration not stated) (10 µM)	-0.172	95% (inactive)
C[C@@H]1c2ccccc2CN1CC1=NCCN1 (racemic) (10 µM)	0.0304	92.5% (inactive)
OC[C@H]1O[C@@H](Oc2cc(O)cc(/C=C/c3ccc(O)cc3)c2)[C@H](O)[C@@H](O)[C@@H]1O [polydatin] (10 µM)	0.0104	104% (inactive)
CC(C)Oc1ccc(-c2nc(-c3cccc4c3CC[C@H]4NCCC(=O)O)no2)cc1C#N (10 µM)	0.181	96.5% (inactive)
COc1ccc(-c2cnc3c(-c4cccc5ncccc45)cnn3c2)cc1 (10 µM)	0.294	100% (inactive)
O=C1NC(=O)C(c2ccccc2[N+](=O)[O-])=C1Nc1ccc(O)c(Cl)c1 (10 µM)	-0.00184	114% (inactive)
CCCCc1cc2ccccc2c(OCCN(C)C)n1 [dimethisoquin] (10 µM)	0.41	71.5% (inactive)
CC(C)Nc1nc2cc(Cl)c(Cl)cc2n1[C@H]1O[C@@H](CO)[C@H](O)[C@@H]1O [maribavir] (10 µM)	-0.0681	122% (inactive)
COc1ccc2cc3[n+](cc2c1OC)CCc1cc2c(cc1-3)OCO2 [berberine] (10 µM)	0.0605	98% (inactive)
C[N+](C)(C)CC[N+]1(C)Cc2c(Cl)c(Cl)c(Cl)c(Cl)c2C1 [chlorisondamine-diiodide] (10 µM)	0.224	90.5% (inactive)
CC[C@]1(O)C[C@@H]2CN(CCc3c([nH]c4ccccc34)[C@@](C(=O)OC)(c3cc4c(cc3OC)N(C)[C@H]3[C@@](O)(C(N)=O)[C@H](O)[C@]5(CC)C=CCN6CC[C@]43[C@@H]65)C2)C1 [vindesine] (10 µM)	-0.107	103% (inactive)
COc1ccc(CCN(C)CCc2ccc(OC)c(OC)c2)cc1OC (10 µM)	0.0297	103% (inactive)
c1cc2c3c(c1)c1c(n3CCNC2)CCCC1 (10 µM)	-0.0322	104% (inactive)
C[C@@H]1NC(C)(C)CO[C@@]1(O)c1cccc(Cl)c1 [radafaxine] (10 µM)	-0.0433	110% (inactive)
Cc1ccccc1C(OCCN(C)C)c1ccccc1 (configuration not stated) [orphenadrine] (10 µM)	0.316	87% (inactive)
CNCC[C@@H](Oc1ccccc1C)c1ccccc1 [atomoxetine] (10 µM)	0.0668	102% (inactive)

Compound	morphology score [1]	SARS-CoV-2 infection rate [2]
CC(C(=O)O)c1ccc2c(c1)CC(=O)c1ccccc1S2 (configuration not stated) [zaltoprofen] (10 µM)	0.241	104% (inactive)
Cn1c([N+](=O)[O-])cnc1COC(N)=O [ronidazole] (10 µM)	-0.00677	114% (inactive)
Fc1ccc(-c2c3cccc(C(F)(F)F)c3nn2Cc2ccc(F)cc2Cl)cc1 (10 µM)	0.289	95.5% (inactive)
CC(C)C(=O)c1c(C(C)C)nn2ccccc12 [ibudilast] (10 µM)	0.0924	97% (inactive)
COc1cc2c(cc1OCCCN1CCCC1)N=C(N)C21CCC1 (10 µM)	0.0229	106% (inactive)
CN1CC[C@@H](NC(=O)Nc2ccc(C#N)cc2)C[C@@H]1c1nc2ccccc2[nH]1 [glasdegib] (10 µM)	0.066	100% (inactive)
CN1CCN(CCOc2cc(OC3CCOCC3)c3c(Nc4c(Cl)ccc5c4OCO5)ncnc3c2)CC1 [saracatinib] (10 µM)	-0.132	110% (inactive)
COc1nccc(-c2c(-c3ccc(F)cc3)ncn2[C@H]2CC[C@H](O)CC2)n1 (10 µM)	0.396	85% (inactive)
CC(=O)NCCCCCC(=O)O [acexamic-acid] (10 µM)	-0.0574	112% (inactive)
N=C(N)NC(=N)Nc1ccccc1 [1-phenylbiguanide] (10 µM)	0.219	86.5% (inactive)
CCN(CC)CCOC(=O)c1ccc(N)cc1 [procaine] (10 µM)	-0.107	115% (inactive)
C[C@]12CC/C(=N\OCCN)C[C@@H]1C(=O)C[C@@H]1[C@@H]2CC[C@]2(C)C(=O)CC[C@@H]12 [istaroxime] (0.833333 µM)	0.151	102% (inactive)
CC(C)C(N)=O [isobutyramide] (10 µM)	0.073	111% (inactive)
CN(C)c1cccc(-c2c3c(=O)n(-c4ccccc4Cl)[nH]c3cc(=O)n2C)c1 (10 µM)	0.165	112% (inactive)
CCNCC(O)c1cccc(O)c1 (configuration not stated) [etilefrine] (10 µM)	0.131	100% (inactive)
CCCCCCCCCCCC1=C(O)C(=O)C=C(O)C1=O [embelin] (10 µM)	-0.0413	106% (inactive)
O=C(CSc1nc2c(c(=O)n1-c1ccccc1)SCC2)Nc1ccc(-c2ccccc2)cn1 (10 µM)	0.109	112% (inactive)
CCCCCNCC(N)=O [milacemide] (10 µM)	0.0276	99% (inactive)
CO[C@H]1/C=C/O[C@@]2(C)Oc3c(C)c(O)c4c(O)c(c5c(nc6cc(C)ccn65)c4c3C2=O)NC(=O)/C(C)=C\C=C\[C@H](C)[C@H](O)[C@@H](C)[C@@H](O)[C@@H](C)[C@H](OC(C)=O)[C@@H]1C [rifaximin] (10 µM)	0.0779	108% (inactive)
